# Assay results as given in the supplement of paper PMC10105736.
# Unmarked numbers belong to inactive results.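 The calls were made as follows: active = MAPPIT score above the 99th percentile of random reference set scores in the same batch; inactive = at or below it.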
# Columns and labels:
# Assay in all cases: MAPPIT interaction score (arbitrary units); higher = stronger binary interaction signal, active = hit call of the paper
# [1] = biological target: Sirt2; conditions: MAPPIT configuration: N-N; pair source set: Finley_Y2H
# [2] = biological target: Six4; conditions: MAPPIT configuration: N-N; pair source set: Lit-BS-16
# [3] = biological target: Slh; conditions: MAPPIT configuration: N-N; pair source set: Finley_Y2H
# [4] = biological target: Smn; conditions: MAPPIT configuration: N-C; pair source set: Lit-BM-16
# [5] = biological target: Sms; conditions: MAPPIT configuration: N-N; pair source set: Finley_Y2H
# [6] = biological target: SmydA-8; conditions: MAPPIT configuration: N-N; pair source set: screen_2
# [7] = biological target: Snap29; conditions: MAPPIT configuration: N-C; pair source set: Lit-BM-16
# [8] = biological target: Snapin; conditions: MAPPIT configuration: N-N; pair source set: Lit-BM-16
# [9] = biological target: Sod3
# [10] = biological target: Ssrp; conditions: MAPPIT configuration: N-C; pair source set: Lit-BM-16
# [11] = biological target: Su(var)2-10; conditions: MAPPIT configuration: N-N; pair source set: DPIM
# [12] = biological target: Swt1; conditions: MAPPIT configuration: N-N; pair source set: Finley_Y2H
# 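Also: HEK293T cells with Epo stimulation, STAT-responsive firefly luciferase reporter, fold induction versus unstimulated cells divided by the larger fold induction of two negative controls lacking either bait or prey.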
binder,measurement,setting,value
Pgam5 (protein) MRKLTSFVCGTGAGLAAYYLQRLRDPQTVVQNSWTHSDKPVDPWALWDTNWDCREPRALVRPLRNSQPEEENRYNAELEKAKAKKARHIILVRHGEYLDVGDSDDTHHLTERGRKQAEFTGKRLCELGIKWDKVVASTMVRAQETSDIILKQIDFEKEKVVNCAFLREGAPIPPQPPVGHWKPEASQFLRDGSRIEAGFRRYFHRAYPDQEKESYTLIVGHGNVIRYFVCRALQFPAEGWLRININHASITWLTISPSGNVSIKYLGDSGFMPAELLTNRIPRDVKNVV,MAPPIT interaction score,[1],0.996
CG30031 (protein) MLKFVILLSAVACALGGTVPEGLLPQLDGRIVGGSATTISSFPWQISLQRSGSHSCGGSIYSSNVIVTAAHCLQSVSASVLQIRAGSSYWSSGGVTFSVSSFKNHEGYNANTMVNDIAIIKINGALTFSSTIKAIGLASSNPANGAAASVSGWGTLSYGSSSIPSQLQYVNVNIVSQSQCASSTYGYGSQIRSTMICAAASGKDACQGDSGGPLVSGGVLVGVVSWGYGCAYSNYPGVYADVAALRSWVISNA,MAPPIT interaction score,[2],-0.185
rux (protein) MSAPEEHKETPLEVIHEFINGVDDGTIRRDLGEDCILSFYSRNVRGAKAITGFLRNQLTMRYKHEGFEEAAQIEWGDELLLKARFGRSFDSERRRIYEEKERTGTTLHVRPESDDEEVNEKFSSTLITPPRPSSYNLNSLKYVEACGLLNKRNEHIYGGLDMGESCAVHLTLGYRSTFLPGGQVSGFEICLAVYDRGLTSLKRSTLIPPLCSISFARRASARCNPTTDDEEDTEEDSTPPTARRCVRRTLFTEENTQKEEDADFIPVVEQEQPAPQEQPAPQQAEETGEVVIPVDISTALKTTNFSSCTPRKRQQATNGNEVVRKRATGPRRMRF,MAPPIT interaction score,[3],-0.123
Gem2 (protein) MQHEPEDQTFQLQALEICEPDSSFDPQKPPESGEEYLMHMFYERKRCPAVVTKRSSKIRNNTGNTTLEMLDNPELPPFKCLLPTPEWRDEQVKSFQAARSQVLVLRKELANNNYDQSGEPPLTSDQEKWKEFCRNQQPLLSTLLHLTQNDLELLLEMLSKWLQDPNTTVDLLHDVWLARWLYATLVCLHLPLEPHVFSTLRYIARTCIHLRNQLKEDEVQRAAPYNLLLTLTVQVFAQNDFKDYI,MAPPIT interaction score,[4],2.73
l(2)34Fc (protein) MFRLLVLAACLAISVHAYSDGAPKAACRDLTPQHGAKLQVTKPPYSISGPSHVRSDQKLTLTLGGDEFLGFMIQARDGQNRVVGQFQVVDSVHSQTLDCSGKDDTITHLSAQKGKPLTGITFDWIPPAGYKGNVKFMATVVQTGFVYWVGRVTKDIDVE,MAPPIT interaction score,[5],0.335
Hsp67Bc (protein) MPDIPFVLNLDSPDSMYYGHDMFPNRMYRRLHSRQHHDLDLHTLGLIARMGAHAHHLVANKRNGELAALSRGGASNKQGNFEVHLDVGLFQPGELTVKLVNECIVVEGKHEEREDDHGHVSRHFVRRYPLPKEFDSDAIVSTLSEDGVLNITVPPLVSKEELKERIIPIKHVGPSDLFQNGNGHKEAGPAASASEPEAK,MAPPIT interaction score,[6],-0.475
Syx4 (protein) MGKDRLPELLQRSLSTNSSNSSSNGSLLLNVYSGTTEFIIGNTGGNNNSYSVVSQNSHSCSNNNSSTEPKDRSSSKMTQYGSNVDDILNPYTEIRQQLAQIAANLETMNRMAQTVNLRTFNENEMDELHNKNLRLGNQLMTRFNDFKANLPAENDYSLEARMKRTLFYGLHQTFINLWHKNELFLQNYETKVKKNLRLHTKIINSEASEQEIELLIENKTTKLFVDNFLQETEKERQTLREMMDRFNELRRLEKSIEEVHALFMRIQTLVMEQSEVIQRVEFHAQQATLHVDKGADELDQAEQHQKKARKKKIMLIVILAAVLLVLLLVGIYL,MAPPIT interaction score,[7],3.12
Dysb (protein) MFGNLKKKLSSAIQEGLVISENLQQQYRQRVSSGNSGSSQASGITTPISPLGLNESLSSSRSSSLSLSAPFQLTDGVPSHLNVAAGCSLLAKYEDDWQQIHGANEKNAEKAAQIANQISGIQDQASHQHRIMSELNSSLAGIPTLIAQLQNSSQVLNSLEEMGKQLEIELEKLEDLREECELQEFILEQQFQLSRHKQKKLNELEQYRQQIAQKHQSKIKDQEQTLLKLQRERQAVFDDAFREDMEEYKQRGQLTKIQTTSNKLALEEVVLEANEVETKDALEQFLNG,MAPPIT interaction score,[8],3.8 (active)
Drs (protein) MMQIKYLFALFAVLMLVVLGANEADADCLSGRYKGPCAVWDNETCRRVCKEEGRSSGHCSPSLKCWCEGC,MAPPIT interaction score,"[9]; MAPPIT configuration: N-C, pair source set: screen_4",1.45
shv (protein) MQLIKCLVIIQLSLLLVEESFAGRDFYKILNVKKNANTNEVKKAYRRLAKELHPDKNKDDPDASTKFQDLGAAYEVLSNPDKRKTYDRCGEECLKKEGMMDHGGDPFSSFFGDFGFHFGGDGQQQDAPRGADIVMDLYVSLEELYSGNFVEIVRNKPVTKPASGTRKCNCRQEMVTRNLGPGRFQMIQQTVCDECPNVKLVNEERTLEIEVEQGMVDGQETRFVAEGEPHIDGEPGDLIVRVQQMPHPRFLRKNDDLYTNVTISLQDALVGFSMEIKHLDGHLVPVTREKVTWPGARIRKKGEGMPNFENNNLTGNLYITFDVEFPKKDLTEEDKEALKKILDQSSINRIYNGL,MAPPIT interaction score,"[9]; MAPPIT configuration: N-N, pair source set: Curagen_high_conf",0.367
noc (protein) MVVLEGGGGVVTIGNNQYLQPDYLAPLPTTMDAKKSPLALLAQTCSQIGADSSAVKPLLAMDKNKTKPGACSSSSNSSSSSGSAEISAAKSPSGQAKSPKSSTPISSTATSASLSNTSTGEIKLAFKPYETNVLSHQNQNSFKSSSSLDAEPTRPSSKNSSSAQERVPSRSKSNATPTDGGKAEISAHDSSSSRKTVSPSGSSQRGASPIVRSGMEVLNNANGTAQHPKEMSSMAAAAAAAAAAYKAAGPYGLNPLSALCCPPGMEQHANPAFRPPFAGGFSHHHAAMLAVAANGGYPGGAPGGGPAGQPNPYISYQRIKTPAGGEAIVPVCKDPYCQGCPYSAHTQQMLMGAPCPAGCTQCEHQKYGLAMASAAGLPPAHPYSQAAAAAAANAAAARSAPYVCSWVVGDAYCGKRFQTSDELFSHLRTHTGNLSDPAAAAAALAQSQAQSLLGTLFPPSALRAGYPTPPLSPMSAAAAAARYHPYAKPPPGALAGGPSPFGAAGAFNPAAAAAAAALGPYYSPYAMYGQRMGAAHQ,MAPPIT interaction score,"[9]; MAPPIT configuration: N-N, pair source set: Lit-BS-16",0.758
dre4 (protein) MSSFVLDKEAFVRRVKRLYTEWRAPSIGHDDALRNLDCIMSIVGVEEDVMYSKSMALQLWLLGYELTDTISVFCSDAVYFLTSKKKIEFLKQTQNITEEGFPEINLLVRDRTDKDQGNFEKLIKALQNSKKGKRLGVFAKDAYPGEFSEAWKKSLTASKFEHVDISTIIAYLMCPKDESEINNIRKASLVSMDIFNKYLKDEIMDIIDSDRKVKHNKLSDGCEAAIGEKKYTSGLDPRLLDMAYPPIIQSGGAYSLKFSAVADKNPLHFGVIVCSLGARYKSYCSNISRTFLVNPTEAMQENYTFLVSVQEEILKLLVPGTKLCDVYEKTLDFVKKEKPSMVDNLPKSFGFAMGLEFRENSIVIGPKCQALLKKNMVFNLHVGISNLTNPEATDKEGKNYALFIGDTVLVGEQSPASVMTPSKKKIKNVGIFIKDDSDEEDVDDKKTAKEDQGTEILGRSKRNAVLESKLRNEINTEEKRKEHQRELAQQLNERAKDRLARQGNSKEVEKVRKNTVSYKSISQMPREPEVKELKLYVDKKYETVIMPVFGIQVPFHISTIKNISQSVEGEYTYLRINFFHPGATMGRNEGGLYPQPEATFVKEVTYRSSNVKEHGEVGAPSANLNNAFRLIKEVQKRFKTREAEEREKEDLVKQDTLILSQNKGNPKLKDLYIRPNIVTKRMTGSLEAHSNGFRYISVRGDKVDILYNNIKSAFFQPCDGEMIILLHFHLKYAIMFGKKKHVDVQFYTEVGEITTDLGKHQHMHDRDDLAAEQAERELRHKLKTAFKSFCEKVETMTKSVVEFDTPFRELGFPGAPFRSTVTLQPTSGSLVNLTEWPPFVITLDDVELVHFERVQFHLRNFDMIFVFKEYNKKVAMVNAIPMNMLDHVKEWLNSCDIRYSEGVQSLNWQKIMKTITDDPEGFFEQGGWTFLDPESGSEGENETAESEEDEAYNPTDAESDEESDEDSEYSEASEDSEESDEDLGSDEESGKDWSDLEREAAEEDRNHDYAADDKPRNGKFDSKKHGKSSKHSPSKSSKDKYNSRDKHHSSSSSGNKSSSKDKDRKRSRDDSRDNGHKSKKSRH,MAPPIT interaction score,[10],0.759
Calr (protein) MMWCKTVIVLLATVGFISAEVYLKENFDNENWEDTWIYSKHPGKEFGKFVLTPGTFYNDAEADKGIQTSQDARFYAASRKFDGFSNEDKPLVVQFSVKHEQNIDCGGGYVKLFDCSLDQTDMHGESPYEIMFGPDICGPGTKKVHVIFSYKGKNHLISKDIRCKDDVYTHFYTLIVRPDNTYEVLIDNEKVESGNLEDDWDFLAPKKIKDPTATKPEDWDDRATIPDPDDKKPEDWDKPEHIPDPDATKPEDWDDEMDGEWEPPMIDNPEFKGEWQPKQLDNPNYKGAWEHPEIANPEYVPDDKLYLRKEICTLGFDLWQVKSGTIFDNVLITDDVELAAKAAAEVKNTQAGEKKMKEAQDEVQRKKDEEEAKKASDKDDEDEDDDDEEKDDESKQDKDQSEHDEL,MAPPIT interaction score,[11],1.1
Zpr1 (protein) MSTVSDPNSSNPPESAGNIRPEPIFREINAEQTDEIVEVESACMNCFETGVTRLLPTKIPFFREVVLMSFKCDHCGHINNEMQSASEIQKSGIRIELRVQSVADLNRRVVRSDNSSISIPEIELEIPVQSQKGEVTTVEGIIERTIAGLSQDQEKRRIDHPETAASIEKYIERLHRLKEVTTPFQVLLEDISGNSFIENPLAPAADPQLKTSYFTRSQQQNEQLGLYEQNHEEQHLLKPIAEDSWPIENLHGEVLQFPTNCPSCQAPCETNMKLTNIPHFKEVVIMATVCGACGHKTNEVKSGGGVEAQGVRFRVQIASREDLTRDVLKSETCSMSIPELDLEVGPHALCGRFTTVEGLLVAMRDQLDGTLFHDSADDATKQQMQRFLDTFEDVMNLKRVITLVLEDPAGNTYVQSLSDDDSEPDDKLTVERYDRSYEDNEDLGLNDMKTEGYEEKA,MAPPIT interaction score,[12],-0.39
